Compound activity as filed in PubChem.
A selection: hits, their analogues and other compounds. The true share with any hit is near 4.6%.
TRHR agonist – qHTS for Small Molecule Agonists and Allosteric Enhancers of Human TRH Receptor: Primary Screen for Agonists; 360,000 compounds, 0.18% hits; TRHR cells, calcium flux fluo-8, FDSS agonist mode; activation, % at 2 µM; Thyrotropin-releasing hormone receptor (Homo sapiens), P34981
Target sequence (P34981 whole entry, looked up): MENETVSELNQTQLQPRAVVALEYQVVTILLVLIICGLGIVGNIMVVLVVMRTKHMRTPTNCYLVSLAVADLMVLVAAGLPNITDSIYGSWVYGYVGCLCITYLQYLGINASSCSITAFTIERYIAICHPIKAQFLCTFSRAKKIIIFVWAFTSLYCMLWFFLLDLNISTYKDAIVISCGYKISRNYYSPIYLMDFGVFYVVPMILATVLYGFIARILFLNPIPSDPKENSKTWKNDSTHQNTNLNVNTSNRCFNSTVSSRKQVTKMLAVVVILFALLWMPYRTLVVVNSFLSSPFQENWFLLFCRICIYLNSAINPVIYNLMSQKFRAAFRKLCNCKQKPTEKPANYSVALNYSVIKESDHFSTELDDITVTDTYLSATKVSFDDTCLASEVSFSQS
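Steps: seed TRHR cells overnight; add fluo-8 no-wash Ca dye, RT 30 min–1.5 h; record 10 s baseline; pin-transfer compounds; monitor fluorescence 1 cycle/s for the agonist window. Calcium increases flag candidate agonists.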
D1 agonist – Allosteric Agonists of the Human D1 Dopamine Receptor: qHTS; HEK293 T-REx D1 cells, calcium flux, agonist mode; activation, % at 2 µM; 360,000 compounds, 1% hits; D(1A) dopamine receptor (Homo sapiens), P21728; AID 504660, 2011
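Inducible HEK293 T-REx D1 cells, force-coupled to calcium signalling, were plated at 4000 cells/well with tetracycline and held overnight at 30 C. After no-wash calcium dye loading, compound-evoked calcium rise over 180 s flagged agonists.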
D1 antag – Antagonist of Human D 1 Dopamine Receptor: qHTS; D(1A) dopamine receptor (Homo sapiens), P21728; HEK293 TREx D1 cells, calcium flux, dopamine EC80; active compounds read low; activity change, negative = inhibition, % at 10 µM; 360,000 compounds, 3.2% hits; in the data active = activity change below about -30%
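Antagonism measured as reduced calcium response to an EC80 dopamine addition following 180 s compound pre-read; cells were inducible HEK293 Trex D1 plated overnight at 30 C, read kinetically at 1 cycle/sec.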
D1 potentiator – Potentiators of Human D1 Dopamine Receptor: qHTS. potentiation, % at 10 µM. 360,000 compounds, 0.036% hits. HEK293 TREx D1 cells, calcium flux, dopamine EC20 potentiation; in the data active = potentiation above about 30%
TRHR enhancer – qHTS for Small Molecule Agonists and Allosteric Enhancers of Human TRH Receptor: Primary Screen for Enhancers | 360,000 compounds, 0.66% hits | AID 493056, 2011 | TRHR cells, fluo-8 calcium fluorescence, EC20 TRH enhancement | Thyrotropin-releasing hormone receptor (Homo sapiens), P34981 | enhancement, % at 2 µM; in the data active = enhancement above about 30%
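Enhancer read-out: after compound pinning and an initial kinetic agonist-mode read, an EC20 of TRH (10 nM final) was injected and fluo-8 calcium signal (Ex 480/Em 530) followed at 1 s/cycle for 100 cycles in TRHR-expressing cells.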
Large screens that a line does not name were inactive; ! = not active in a repeat. Cut-off read from the data, not from the text of the source, unless noted: active = activation above about 30%; inactive = the rest.

Cc1cccc(Nc2ncnc(N)n2)c1	D1 antag -33
Cc1ccc2nc(NCCc3ccc(Cl)cc3)c3nncn3c2c1	D1 antag -61!
CCn1c(=N)n(CC(=O)c2ccc(Br)s2)c2ccccc21	none
CN(C)S(=O)(=O)N(CC(=O)NCCSCc1ccccc1)c1ccccc1	D1 antag -61!
O=C(O)c1ccc(NS(=O)(=O)c2ccc3c(c2)C2C=CCC2C(c2ccccc2F)N3)cc1 (stereo unspecified)	D1 antag -35
COc1ccc(C2=CC(=O)N(Nc3ccccc3)C2=O)cc1	none
CCc1ccc2nc(N3CCC(C(=O)NCCC(C)C)CC3)sc2c1	none
Cc1nn(-c2ccc(F)cc2)c(-n2cccc2)c1C(=O)NCCCN1CCN(c2cccc(Cl)c2)CC1	D1 antag -33
Cc1cc(C)c2nc(SC(C)C(=O)NCC(=O)Nc3ccc(F)c(F)c3F)cc(C)c2c1 (stereo unspecified)	none
COc1ccc(CNC(=O)COc2ccc(C(=O)c3ccc(F)cc3)cc2)cc1	D1 antag -30
Cc1ccc(S(=O)(=O)NNC(=O)c2cccnc2)cc1	none
CCOc1ccc(Cc2noc3c2C(=O)CCC3)cc1OCC	none
O=C(c1ccc(Cl)cc1[N+](=O)[O-])N1CCN(c2ccccn2)CC1	none
CCC(C(=O)OCC(=O)N1C(C)CCCC1C)c1ccccc1 (stereo unspecified)	none
O=C(Nc1cc(Cl)ccc1O)c1snnc1-c1ccccc1	D1 antag -39
O=C1c2cccc3c(O)ccc(c23)C(=O)N1Cc1ccco1	TRHR agonist 235, D1 agonist 272, TRHR enhancer 33
CC(C)CC1NC(=O)N(CC(=O)Nc2ccc(-c3ccccc3)cc2)C1=O (stereo unspecified)	none
CCC1S/C(=N/N=C/c2ccco2)N(Cc2ccc(F)cc2)C1=O (stereo unspecified)	none
O=C(Nc1nc(-c2ccccc2)ns1)c1cccs1	D1 antag -32.3
CCN1CCN(c2ccc(S(=O)(=O)N3CCOCC3)cc2NC(=O)c2cc(Cl)nc3ccccc23)CC1	D1 antag -33
Cc1ccc(-c2nnc(Nc3ccc(F)cc3)c3ccccc23)cc1S(=O)(=O)NC(C)C	D1 antag -34
CCn1c(SCC(=O)c2cc(C)ccc2C)nc2cc(S(=O)(=O)N3CCOCC3)ccc21	none
COc1ccccc1NC(=S)NCc1ccccc1Cl	TRHR enhancer 37
Cc1cc(C)nc(SCC(=O)c2ccc(O)c(O)c2)n1	none
O=C(Nc1cccc2nsnc12)c1cccnc1Cl	none
Cc1c(C(=O)NCc2cccc(Cl)c2)sc2nc3n(c(=O)c12)CCC3	none
CCCCn1c(=O)[nH]c2nc3cc(NC(C)=O)ccc3nc2c1=O	none
COc1cc(OC)cc(C(=O)Nc2cccc(-c3ccc4nncn4n3)c2)c1	none
COc1ccc(N2CCN(CCCNC(=O)Nc3ccccc3)CC2)cc1	none
Cc1ccc(-c2nn(CC(=O)O)c(=O)c3ccccc23)cc1	none
CCCCn1c(=N)n(CCCOc2ccc(F)cc2)c2ccccc21	D1 agonist 79.1
COc1ccc(N2CCN(C(=O)c3cn(CC4CCCCC4)nn3)CC2)cc1	D1 antag -34
Cc1cccc2cc(CN(Cc3ccco3)S(=O)(=O)c3ccc4c(c3)OCCO4)c(=O)[nH]c12	D1 antag -51
NC(=O)C[n+]1cccc2ccccc21	D1 agonist 44.9
OCC1(Cc2ccccc2F)CCCN(Cc2c(F)ccc(F)c2F)C1 (stereo unspecified)	TRHR enhancer 30
Cc1ccc(C(=O)c2cc3c(cc2N)OCCO3)cc1	D1 antag -76
N#Cc1c(C(F)(F)F)cc(-c2cccs2)nc1SCC(=O)Nc1cccc(Br)c1	TRHR agonist 30.0, D1 agonist 184.0
COc1ccc(C)cc1NC(=O)CN(C)S(=O)(=O)c1ccc2c(c1)c(=O)n(C)c(=O)n2C	D1 antag -30!
CCN(CC(=O)NCc1cccs1)C(=O)C1CC(=O)N(c2ccc(OC)cc2OC)C1 (stereo unspecified)	D1 antag -33.9
COc1ccc(N2CC(C(=O)Nc3c4c(nn3-c3ccccc3)CS(=O)(=O)C4)CC2=O)cc1 (stereo unspecified)	D1 antag -52
Cc1cc(C(F)(F)F)c(C#N)c(SCC(=O)Nc2nc3ccccc3s2)n1	D1 agonist 64
Cc1cccc(NC(=O)CSc2nc3c([nH]c4ccccc43)c(=O)n2-c2ccc(F)cc2)c1C	D1 antag -33
CCOC(=O)C1=NN(C(=O)c2cccc(Br)c2)C(O)(C(C)(C)C)C1 (stereo unspecified)	D1 agonist 51
CCOc1ccc(NC(=O)c2ccc(Br)o2)c([N+](=O)[O-])c1	D1 antag -45
O=C(CSc1nc2sc3c(c2c(=O)[nH]1)CCC3)NCCO	none
COc1cc(C(=O)NCc2nnc(SCC(=O)N3CCCC3)o2)cc(OC)c1OC	none
CN1CCN(/N=C/c2ccc(Br)cc2)CC1	D1 antag -33
CC1CC(C)CN(c2ccc([N+](=O)[O-])nc2)C1 (stereo unspecified)	none
O=c1[nH]ncc2c3ccccc3n(Cc3cccc(Cl)c3)c12	D1 agonist 52
Cc1cc(C(=O)COc2ccccc2Cl)c(C)n1-c1ccc2c(c1)OCO2	none
CCC(C(=O)OC(C)C)c1ccc2ccccc2c1 (stereo unspecified)	none (no result: D1 antag)
CN1CCc2c(sc(NC(=O)c3ccc(S(=O)(=O)N4CCCCCC4)cc3)c2C(N)=O)C1	TRHR agonist 51
Cc1cccc(C)c1N/C=C/c1onc(C)c1[N+](=O)[O-]	none
Cc1cccc(CN2CCCC(C(=O)c3ccc4c5c(cccc35)CC4)C2)n1 (stereo unspecified)	none
Cc1csc(SCc2nnc(-c3ccccc3Br)o2)n1	none
COc1ccccc1CNC(=O)CCNS(=O)(=O)c1ccc2c(c1)oc(=O)n2C	D1 antag -36!
CCc1noc(C)c1C(=O)OCC(=O)N(CCOC)c1c(N)n(Cc2ccccc2)c(=O)[nH]c1=O	none
